Tb PYK inh: T. brucei pyruvate kinase inhibition | TbPYK enzyme, Kinase-Glo Plus ATP luminescence, 45 min | Potency, µM (series often up to 76.8 µM), usual class: inhibitors | 410,000 compounds, 0.12% hits; also: nearly all actives have a fitted effect of over 50% in size
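Luminescent Kinase-Glo Plus end-point after 45 min room-temperature reaction of T. brucei pyruvate kinase started with 130 uM ADP (final). Buffer TEA 50 mM pH 7.2 with KCl, MgCl2, BSA, Tween-20; titration-based qHTS with fitted concentration-effect curves.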
LmPK inhibitor: LmPK (Leishmania mexicana) enzyme inhibition; Q27686; Potency, µM (doses to about 57.5 µM), usual class: inhibitors; 290,000 compounds, 0.37% hits; purified LmPK, Kinase-Glo ATP luminescence, 1 h
Target sequence (Q27686 whole entry, looked up): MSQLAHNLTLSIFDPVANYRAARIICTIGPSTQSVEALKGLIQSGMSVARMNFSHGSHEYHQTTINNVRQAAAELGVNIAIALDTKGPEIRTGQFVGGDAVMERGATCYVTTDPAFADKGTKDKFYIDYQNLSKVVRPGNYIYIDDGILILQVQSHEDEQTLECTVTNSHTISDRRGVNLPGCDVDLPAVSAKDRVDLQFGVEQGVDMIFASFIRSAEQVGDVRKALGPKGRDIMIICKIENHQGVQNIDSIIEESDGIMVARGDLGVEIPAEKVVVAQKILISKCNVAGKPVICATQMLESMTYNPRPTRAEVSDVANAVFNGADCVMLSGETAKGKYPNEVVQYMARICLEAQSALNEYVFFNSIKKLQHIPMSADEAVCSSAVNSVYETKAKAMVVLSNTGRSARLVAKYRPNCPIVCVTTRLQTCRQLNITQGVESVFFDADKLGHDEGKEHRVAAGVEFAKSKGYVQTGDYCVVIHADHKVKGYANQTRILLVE
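ATP generated from ADP (0.1 mM) and PEP (0.5 mM) by 0.1 nM LmPK over 1 h at room temperature (pH 7.2 imidazole buffer) was detected by coupled luciferase luminescence. Values were normalized to uninhibited and no-enzyme wells.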
Shiga toxin inh: inhibitors of Shiga toxin in Vero cells; 290,000 compounds, 9.2% hits; inhibition, % at 38.7 µM; Vero cells, Shiga toxin protein synthesis inhibition reporter; in the data active = inhibition mostly above about 28%, no sharp cut-off; inactive = mostly below about 43%
Giardia FBPA inh: blocks Giardia fructose-bisphosphate aldolase activity; A8B2U2; purified Giardia FBPA; Potency, µM (top dose mostly 59.6 µM), actives largely listed as inhibitors; 290,000 compounds, 0.71% hits; also: nearly all actives have a fitted effect of over 55% in size
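40 nM FBPA preincubated 10 min at RT with compound (up to 57.5 uM final), then substrate plus GAPDH/TPI/NAD/arsenate coupling and diaphorase/resazurin added. Fluorescence read after 20 min at RT, 525/598 nm.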
CHX counter: counter-screen for Shiga toxin inhibitors: cycloheximide protein synthesis inhibition; max response, %; AID 2314; cell reporter, cycloheximide protein synthesis inhibition counterscreen; 300,000 compounds, 12% hits; in the data active = max response mostly above about 13%, no sharp cut-off; inactive = mostly below about 14%; also: read at 38.3 µM for the half of the compounds with a filed dose
Sm TGR inh: blocks Schistosoma mansoni thioredoxin glutathione reductase; purified TGR, DTNB reduction, TNB absorbance 405 nm; Potency, µM (titrated, usually from 114 µM), actives largely listed as inhibitors; 360,000 compounds, 3% hits; AID 485364; also: nearly all actives have a fitted effect of over 60% in size
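First, TGR (20 nM dispensed) and NADPH were mixed with compound. Second, a 15 min room-temperature incubation followed. Third, further NADPH and then DTNB were added to start the reaction. Finally, TNB absorbance was monitored kinetically.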
Hits are given with their value. The sample as a whole holds a higher share of hits than the screen did. Unless noted, calls follow the shape of the dose curve; as a rule, active = well fitted curve in the direction sought with a large enough effect; inconclusive = small, poorly fitted or top-dose-only effect, or another doubt; inactive = no such curve, though single readings can be large; an effect the other way counts as inactive or inconclusive.

For COc1ccccc1CNC(=O)C1CCCC1 the results were Tb PYK inh inactive, LmPK inhibitor inactive, Shiga toxin inh inactive, Giardia FBPA inh inactive, CHX counter inactive and Sm TGR inh inactive.
Screening Cc1cccc(NC(=O)c2cn(-c3ccccc3)nc2-c2ccccc2)c1 returned Tb PYK inh inactive, LmPK inhibitor inactive, Shiga toxin inh inactive, Giardia FBPA inh inactive, CHX counter 13 and Sm TGR inh inactive.
Screening CC(C)CN1CCC2(CC1)CCN(C(=O)c1cccn1C)CC2 returned Tb PYK inh inactive and Giardia FBPA inh inactive.
Screening Cc1nc2cc3ccccc3cc2c(=O)[nH]1 returned Tb PYK inh inactive, LmPK inhibitor inconclusive, Shiga toxin inh 45.7, Giardia FBPA inh inconclusive, CHX counter 30.6 and Sm TGR inh inactive.
For O=C(NCCc1ccccc1)C(=O)NN=C1CCCC1 the results were Tb PYK inh inactive, LmPK inhibitor inactive, Shiga toxin inh inactive, Giardia FBPA inh inactive, CHX counter inactive and Sm TGR inh inactive.
`Cc1ccccc1-n1nc2c(c1NC(=O)C1CC1)CS(=O)(=O)C2` gave Tb PYK inh inactive.
`CC1(C(=O)Nc2ccc3nc[nH]c3c2)CCN1C(=O)c1ccccc1CCc1ccccc1` (configuration not stated) gave Tb PYK inh inactive.
Screening COc1ccc(Cc2nc3ccc(C(=O)N4CCC[C@H]4CO)cc3o2)cc1 returned Tb PYK inh inactive, LmPK inhibitor inactive, Shiga toxin inh inactive, Giardia FBPA inh inactive, CHX counter inactive and Sm TGR inh inactive.
Screening CC1CCC(NC(=O)c2ccc3snnc3c2)CC1 (configuration not stated) returned Tb PYK inh inactive, LmPK inhibitor inactive, Shiga toxin inh 50, Giardia FBPA inh inactive, CHX counter 41 and Sm TGR inh inactive.
For CCOc1ccc(NC(=O)c2ccc(F)c(S(=O)(=O)N(CC)Cc3ccccc3)c2)cc1 the results were Tb PYK inh inactive and Sm TGR inh inactive.
For Cc1ccccc1-n1c(-c2cccnc2)n[nH]c1=S the results were Tb PYK inh inconclusive, LmPK inhibitor 11.2µM, Shiga toxin inh inactive, Giardia FBPA inh inconclusive, CHX counter inactive and Sm TGR inh inactive.
Screening CCOC(=O)C1=C(C)OC(N)=C(C#N)C1c1ccc(OC)c(CSc2ccccn2)c1 (configuration not stated) returned Tb PYK inh inactive, LmPK inhibitor inactive, Shiga toxin inh inactive, Giardia FBPA inh inactive, CHX counter inactive and Sm TGR inh 25µM.
For C[n+]1ccc(/C=N/Nc2nc(Cl)c(C#N)c(Cl)c2Cl)cc1 the results were Tb PYK inh inactive, LmPK inhibitor inactive, Shiga toxin inh inactive, Giardia FBPA inh inactive, CHX counter inactive and Sm TGR inh 11µM.
CCc1nn(C(C)C(=O)NC2CCCCCC2)c(=O)c2cc3occc3n12 (configuration not stated) was read as Tb PYK inh inactive, LmPK inhibitor inactive, Shiga toxin inh inactive, CHX counter inactive and Sm TGR inh inactive.
`COc1cc(CNc2ncc(-c3ccc(Br)cc3)n2C)cc(OC)c1O` gave Tb PYK inh inactive, LmPK inhibitor inactive, Giardia FBPA inh inconclusive, CHX counter inactive and Sm TGR inh 16µM.
`Cc1nc2nc(NC(=O)c3ccco3)nn2c(C)c1Cl` gave Tb PYK inh inactive, LmPK inhibitor inactive, Shiga toxin inh 43.1, CHX counter inactive and Sm TGR inh inactive.
Screening O=C(CCCc1ccccc1)NCc1ccccc1Cl returned Tb PYK inh inactive, LmPK inhibitor inactive, Giardia FBPA inh inactive, CHX counter 18.0 and Sm TGR inh inactive.
For Cc1nc([N+](=O)[O-])c(Sc2nc3ccc([N+](=O)[O-])cc3[nH]2)n1Cc1ccccc1 the results were Tb PYK inh inactive, LmPK inhibitor inactive, Shiga toxin inh inactive, Giardia FBPA inh inactive, CHX counter inactive and Sm TGR inh 14.1µM.
CCc1[nH]nc(C(=O)N2CCCC(Nc3cccc(F)c3)C2)c1C (configuration not stated) was read as Tb PYK inh inactive, LmPK inhibitor inactive, Shiga toxin inh 65.7, CHX counter 30.6 and Sm TGR inh inactive.
Cc1cc(C)c(S(=O)(=O)N2CCN(Cc3ccc4c(c3)OCO4)CC2)cc1C was read as Tb PYK inh inactive and Sm TGR inh inactive.
CN(C)c1ccc(C(=O)N2CCCC2)cc1 was read as Tb PYK inh inactive, LmPK inhibitor inactive, Shiga toxin inh inactive, Giardia FBPA inh inactive, CHX counter inactive and Sm TGR inh inactive.
Screening COc1ccc(OC(=O)c2cnn(-c3ccccc3)c2C)cc1 returned Tb PYK inh inactive, LmPK inhibitor inactive, Shiga toxin inh 132.7, Giardia FBPA inh inactive, CHX counter 44.9 and Sm TGR inh inactive.
Screening Cc1nc2ccn(Cc3ccco3)c(=O)c2cc1C(=O)N1CCN(c2ccc(F)cc2)CC1 returned Tb PYK inh inactive and Sm TGR inh inactive.
`COc1ccc(C2(C(=O)c3ccccc3)C(=O)c3ccccc3C2=O)cc1` gave Tb PYK inh inactive, LmPK inhibitor inconclusive, Shiga toxin inh inactive, Giardia FBPA inh inactive, CHX counter 14 and Sm TGR inh inconclusive.
Screening NC(=O)Cc1ccc(C(=O)c2ccc(Cl)cc2Cl)s1 returned Tb PYK inh inactive, LmPK inhibitor inactive, Shiga toxin inh 48.1, Giardia FBPA inh inactive, CHX counter 23.0 and Sm TGR inh inactive.
`Cc1c(Cl)cccc1NC(CC(=O)c1ccccc1)C(=O)O` (configuration not stated) gave Tb PYK inh inconclusive, LmPK inhibitor inactive, Shiga toxin inh 149.8, Giardia FBPA inh inactive, CHX counter 69.6 and Sm TGR inh 1µM.
For CCOC(=O)c1ccc(S(=O)(=O)N2CCN(Cc3cc4c(cc3O)OCO4)CC2)cc1 the results were Tb PYK inh inactive and Sm TGR inh 0.355µM.
`CC(=O)c1c(C)n(-c2ccc(Cl)cc2)c2ccc(OC(=O)COc3ccccc3)cc12` gave Tb PYK inh inactive and Sm TGR inh inactive.
NC(=O)Nc1ccccc1C(=O)Nc1ccc2ccccc2c1 was read as Tb PYK inh inactive, LmPK inhibitor inactive, Giardia FBPA inh inactive, CHX counter inactive and Sm TGR inh inactive.
For CCOC(=O)c1c(S(=O)(=O)N2CCCC(C(=O)N3CCN(c4ccccc4)CC3)C2)c(C)n(C)c1C (configuration not stated) the results were Tb PYK inh inactive and Sm TGR inh inactive.
`N#Cc1nc(-c2ccc(F)cc2)oc1NCCN1CCOCC1` gave Tb PYK inh inactive, LmPK inhibitor inactive, Shiga toxin inh inactive, Giardia FBPA inh inactive, CHX counter inactive and Sm TGR inh inactive.
O=C(O)c1ccc(N=NNc2cccc([N+](=O)[O-])c2)cc1 was read as Tb PYK inh inactive, LmPK inhibitor inactive, Shiga toxin inh 108.4, Giardia FBPA inh inactive, CHX counter 41.8 and Sm TGR inh inactive.
CCc1[nH]nc(C(=O)N2CCCC(Nc3ccc(C(C)C)cc3)C2)c1C (configuration not stated) was read as Tb PYK inh inactive, LmPK inhibitor inactive, Shiga toxin inh inactive, CHX counter inactive and Sm TGR inh inactive.
For Cc1cccc2cc3c(N)c(C#N)sc3nc12 the results were Tb PYK inh inactive, LmPK inhibitor inactive, Shiga toxin inh inactive, Giardia FBPA inh inactive, CHX counter inactive and Sm TGR inh inactive.
For Cc1c(C(=O)NN)sc(=S)n1C the results were Tb PYK inh inactive, LmPK inhibitor inactive, Shiga toxin inh inactive, Giardia FBPA inh inconclusive, CHX counter inactive and Sm TGR inh inactive.
